esBAF inh – blocks esBAF chromatin remodeling in mouse ES cells. actives 2% (n = 350,000). reporter increase, % at 12.5 µM. AID 602393. Bmi1-luciferase knock-in reporter, 24 h; 100% = twice the neutral-well signal; in the data active means activation above about 40%; inconclusive means no clear call, values can overlap the other calls;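 further: 0% = median of the plate's neutral control wells and 100% = double that signal; a rise in the Bmi1 reporter signal indicates esBAF inhibition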
FGF22 binding – shifts melting point of recombinant human FGF22. Q9HCT0. recombinant FGF22 thermal shift, SYPRO orange fluorescence; percent of sucrose octasulfate shift, DMSO zero. activity (Tm shift, normalised), % at 9.99 µM. actives 1.5% (n = 340,000);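 active means mean Tm shift, scaled 0 neutral to 100 positive control, at about 1.3% or above, every replicate too, limit read from the data; inconclusive means no clear call, values can overlap the other calls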
SMARCA2 activ – activators of SMARCA2 function. MG213 cells, MMTV-luciferase reporter, dexamethasone, overnight. activation, % at 9.1 µM. actives 1% (n = 370,000); in the data active means activation above about 7.8%;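 further: 0% = vehicle wells and 100% = reference activator wells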
MLL AF4-AF9 inh – blocks AF4 peptide binding to human AF9. P42568. inhibition, % at 10 µM. actives 0.47% (n = 350,000). AlphaScreen, biotin-AF4 peptide binding to FLAG-AF9. AID 651704;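 active means every replicate reaching a set inhibition limit, whatever the replicate mean, cut at about 25% in these data; inconclusive means mean inhibition reaches that limit but some replicates miss it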;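 further: 0% = plate neutral control median and 100% = total signal loss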
Target sequence (P42568 whole entry, looked up): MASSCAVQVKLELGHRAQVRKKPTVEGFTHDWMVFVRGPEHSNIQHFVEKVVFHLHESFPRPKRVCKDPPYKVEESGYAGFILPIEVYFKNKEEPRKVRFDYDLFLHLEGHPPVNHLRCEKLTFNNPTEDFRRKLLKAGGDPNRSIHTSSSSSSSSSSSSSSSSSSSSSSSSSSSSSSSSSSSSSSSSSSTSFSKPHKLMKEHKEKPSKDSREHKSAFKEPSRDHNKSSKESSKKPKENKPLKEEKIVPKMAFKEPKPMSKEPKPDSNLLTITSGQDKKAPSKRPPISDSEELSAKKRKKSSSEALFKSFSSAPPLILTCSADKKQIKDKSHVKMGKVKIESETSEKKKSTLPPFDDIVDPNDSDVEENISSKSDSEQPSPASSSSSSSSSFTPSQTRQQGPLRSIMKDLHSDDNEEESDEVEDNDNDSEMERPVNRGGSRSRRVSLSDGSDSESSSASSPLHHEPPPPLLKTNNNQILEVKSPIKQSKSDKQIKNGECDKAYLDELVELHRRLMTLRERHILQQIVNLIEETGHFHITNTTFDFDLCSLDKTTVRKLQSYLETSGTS
Wnt bcat act – activators of Wnt/beta-catenin signaling; Wnt/beta-catenin reporter cell assay, activator, plate reader; activation, % at 9.35 µM; actives 1.2% (n = 300,000); in the data active means activation above about 30%, passing the limit was not always enough; inconclusive means no clear call, values can overlap the other calls;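 further: 0% = neutral control wells and 100% = positive control wells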
MITF TRPM1 HTS – MITF TRPM1 promoter activation in melanoma cells; SK-MEL-5 TRPM1-promoter luciferase, 24 h; % of positive control, neutral wells = 0; activation, % at 12.5 µM; actives 0.75% (n = 300,000);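 active means mean activation of at least 80% with every replicate also reaching 80%; inconclusive means mean reaches 80% but some replicate falls short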;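 further: 0% = neutral control wells and 100% = parthenolide positive control wells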
Starred values were filed as active, the others as inactive; ? = inconclusive; / = not tested or not shown. Compounds with a hit are over-represented: about 4.3% of the library has one in this group of screens.

SMILES	esBAF inh	FGF22 binding	SMARCA2 activ	MLL AF4-AF9 inh	Wnt bcat act	MITF TRPM1 HTS
C[C@H]1CN([C@@H](C)CO)S(=O)(=O)c2ccc(-c3cccnc3)cc2O[C@H]1CN(C)Cc1cccnc1	-6	/	/	/	/	/
COc1ccc(S(=O)(=O)Nc2ccc3c(c2)CC(=O)N([C@@H](C)CO)C[C@H](C)[C@H](CN(C)S(C)(=O)=O)O3)cc1	0	0	/	-3	/	/
COc1ccc(N2CCN(C(=O)Cn3cncn3)CC2)cc1	-3	0	2	6	-1	5
COC(=O)c1cccc(-n2c(C)cc(/C=C3\SC(=O)NC3=O)c2C)c1	45*	0	1	1	-3	/
CCN(Cc1nc(-c2ccc(Cl)cc2)no1)CC1CCCO1 (stereo unspecified)	17	0	1	2	-2	11
O=C(Nc1ccccc1Cl)N1[C@@H](CO)[C@@H]2c3ccccc3NC[C@@H]21	-2	0	/	2	/	/
NNC(=O)c1sc(-c2ccc(Cl)cc2)cc1N	?	44*	2	2	23	48
O=C(Nc1c(C(=O)Nc2cccc(F)c2)oc2ccccc12)c1ccc2c(c1)OCO2	10	/	0	/	/	16
O=C(Nc1nnc(SCc2ccccc2)s1)C1=COCCO1	67*	0	4	3	-5	63
CCNC(=O)c1ccc(NC(=O)CC2SC(N3CCCCC3)=NC2=O)cc1 (stereo unspecified)	-1	0	1	-1	1	-5
Cc1ccc2nc(-c3ccc(NC(=O)CSc4nnc(-c5ccccc5)n4Cc4ccco4)cc3)sc2c1	/	/	1	/	/	/
COc1cccc(NC(=O)C(=O)NCc2ccncc2)c1	52*	/	0	/	23	?
CN(C)c1ccc(NC(=O)c2cccc(C(=O)Nc3ccc(N(C)C)cc3)n2)cc1	/	/	2	/	/	11
Oc1ccc(C=NNC(=S)Nc2ccc(F)cc2)c(O)c1	?	1	-1	10	37*	17
O=C(O)c1cc(-n2nnnc2SCc2ccccc2F)ccc1Cl	/	43*	-5	-2	3	-5
CC(=O)Nc1nc2c(s1)CCc1ccccc1-2	9	0	2	1	0	-13
CC(=O)Nc1ccc2nc3ccccc3nc2c1	42*	0	2	2	47*	/
Cc1csc(C(C#N)C(=O)c2cc3ccccc3o2)n1 (stereo unspecified)	46*	/	3	/	25	62
CC1CCCCN1C(=O)c1cc(-c2ccc(Cl)c(Cl)c2)on1 (stereo unspecified)	?	/	2	/	/	109*
COc1cccc(NC(=O)COC(=O)c2c(C)noc2C)c1	-4	1	0	-1	1	0
CC(C)[C@H](C)NC(=O)N(C)C[C@@H]1OCc2ccccc2-c2c(n(C)c3ccccc23)C(=O)N([C@@H](C)CO)C[C@H]1C	0	0	/	-2	/	/
O=C(Nc1ccccc1)N1C[C@H]2[C@@H](c3ccccc31)[C@@H](CO)N2CC1CCCC1	12	-1	/	-1	/	/
Cc1cccc(OCCOCCSc2ncccn2)c1	28	/	-1	/	/	4
CCCc1cc(C(=O)Nc2cccnc2)no1	15	0	3	-3	41*	/
CC1(C)CC(=O)N(Cc2ccccc2)C(=O)C1	/	0	-1	-2	-3	11
SMILES	esBAF inh	FGF22 binding	SMARCA2 activ	MLL AF4-AF9 inh	Wnt bcat act	MITF TRPM1 HTS
COc1ccc(-c2nc3c4ccccc4ccn3c2Cc2cccc(F)c2)cc1OC	41*	0	6	4	3	/
CCOC(=O)C(C)Oc1cccc2c(=O)n(CC(=O)Nc3ccc4c(c3)OCCO4)ccc12 (stereo unspecified)	-4	0	-3	45*	-2	-8
C[C@H](NC(=O)c1[nH]cnc1C(=O)Nc1ccccc1)C(=O)OC(C)(C)C	-1	0	1	47*	-1	-5
O=[N+]([O-])c1cccc(-c2ccc(SCc3ccccn3)nn2)c1	42*	0	2	2	-1	75
N#Cc1c(N2CCCC2)nc(N)c2c(N)nc(N3CCCC3)cc12	69*	/	2	/	/	0
Oc1ccccc1C=NN=CC=Cc1ccccc1	/	0	5	?	-3	46
CCCn1c(SCC(=O)NC2CCCCC2)nnc1-c1ccncc1	-2	/	6	/	54*	-11
CC(C)NC(=O)N(C)C[C@@H]1Oc2ccc(NC(=O)CCC(F)(F)F)cc2CC(=O)N([C@H](C)CO)C[C@H]1C	5	0	/	-3	/	/
O=C1/C(=C/c2ccco2)CCc2ccccc21	/	0	7	-3	24	22
C[C@@H]1CN([C@@H](C)CO)C(=O)c2cc(NS(=O)(=O)c3ccc(Cl)cc3)ccc2O[C@@H]1CN(C)S(=O)(=O)c1ccc(Cl)cc1	2	0	/	-2	/	/
COc1cccc2sc(N(C)c3ccccc3)nc12	14	/	3	/	65*	57
CCC(=O)N1[C@H](C(=O)NCc2ccccc2F)[C@@H](CO)[C@@H]2Cn3c(cccc3=O)[C@@H]21	1	0	/	-1	/	/
O=C(Nc1ccc2c(c1)CN(C(=O)Nc1ccc(F)cc1)CC2)c1ccccn1	47*	0	-4	3	-3	/
COc1ccc(NC(=O)C2=C(C)NC(=O)NC2c2cccs2)c(OC)c1 (stereo unspecified)	-1	44*	2	-5	0	3
CCOC(=O)c1cc2cc3ccccc3cc2[nH]1	22	/	5	4	40*	/
CCOc1ccc2c(c1)sc(=NC(=O)C1CC1)n2C	60*	0	6	-17	-1	6
Cc1ccc(N/N=C/C=C/c2ccco2)cc1	/	0	8	0	27	99*
Cc1c(-c2cccc(NC(=O)c3cccs3)c2)nc2ncccn12	/	1	-1	-7	-2	9
CCC(=O)N1[C@H](CO)[C@H](c2ccccc2)[C@H]1CN(CC)C(=O)c1ccc(F)cc1	3	0	/	/	/	/
CCN(Cc1ccncc1)C(=O)CCc1nnc(CCc2ccccc2OC)o1	/	0	-1	0	-1	-5
Cc1ccc(NC(CC(=O)c2ccccc2)C(=O)O)cc1Cl (stereo unspecified)	/	0	3	-1	53*	73
CN(C)/C=N/c1nc2nccc(-c3ccc(Cl)cc3)n2n1	-1	0	-1	-1	-12	0
CCc1ccc(C#CC2=CC(=O)CC(C)(C)C2)cc1	61*	0	2	8	1	/
CCOC(=O)c1ccc(NC(=O)C23CCC(C)(C(=O)O2)C3(C)C)cc1 (stereo unspecified)	55*	/	4	/	/	46
c1ccc2c(-c3c[nH]c4ccccc34)c3ccccc3nc2c1	-3	/	-3	/	/	-25
C[C@@H]1CN([C@@H](C)CO)C(=O)Cc2cc(NC(=O)Cc3ccccc3)ccc2O[C@@H]1CN(C)C(=O)NC1CCCCC1	0	0	/	0	/	/
Nc1c(C(=O)O)cnc2c(-c3ccc(Cl)cc3)cnn12	47*	0	3	-1	10	-3
